FLuc inh – Firefly luciferase inhibition profiling of diverse chemical library using quantitative high-throughput screening; purified P. pyralis luciferase, luminescence, biochemical; Potency, µM (titrated, usually from 115 µM), actives largely listed as inhibitors; 76,000 compounds, 2.5% hits; AID 1347043, 2019; further: nearly all actives have a fitted effect of over 65% in size
Target sequence (P08659 whole entry, looked up): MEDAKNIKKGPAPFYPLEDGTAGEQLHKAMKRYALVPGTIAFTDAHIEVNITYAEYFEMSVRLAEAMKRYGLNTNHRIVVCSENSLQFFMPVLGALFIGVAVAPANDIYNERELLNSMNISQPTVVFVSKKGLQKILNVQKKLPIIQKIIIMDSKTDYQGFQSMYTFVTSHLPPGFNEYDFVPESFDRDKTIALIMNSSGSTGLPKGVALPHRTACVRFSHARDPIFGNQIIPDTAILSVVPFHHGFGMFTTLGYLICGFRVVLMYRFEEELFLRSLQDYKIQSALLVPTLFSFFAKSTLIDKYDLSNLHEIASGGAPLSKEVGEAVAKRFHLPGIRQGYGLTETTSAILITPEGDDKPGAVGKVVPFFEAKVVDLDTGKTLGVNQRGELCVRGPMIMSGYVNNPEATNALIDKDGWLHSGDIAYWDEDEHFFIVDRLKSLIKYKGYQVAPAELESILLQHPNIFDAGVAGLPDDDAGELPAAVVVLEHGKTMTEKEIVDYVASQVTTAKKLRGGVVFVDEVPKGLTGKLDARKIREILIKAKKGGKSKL
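Inhibitors were tested against purified firefly luciferase in a biochemical, low-substrate format (both substrates at 10uM) and luminescence measured with a CCD imager.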
hNpr1 antagonist – Natriuretic polypeptide receptor (hNpr1) antagonism - Primary qHTS; Atrial natriuretic peptide receptor 1 (Homo sapiens), P16066; HEK293 hNpr1 GloSensor cGMP, ANP-stimulated luminescence; Potency, µM (doses to about 46.3 µM), without a hit: at the highest dose activity change, negative = inhibition, hits mostly inhibitors; 76,000 compounds, 1.6% hits; AID 1347048, 2019; calls by dose curve; further: nearly all actives have a fitted effect of over 60% in size
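HEK293 cells stably expressing human Npr1 and cGMP GloSensor pGS-40F, loaded 2 h with 2% GloSensor reagent, given compound 30 min at room temperature. Luminescence read before and 20 min after 0.1 nM hNppA.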
3T3 cytotox – Cytotoxic Profiling in NIH 3T3 Cell Line of Diverse Libraries Using Quantitative High-Throughput Screening; NIH 3T3 viability, CellTiter-Glo ATP luminescence, 48-72 h; Potency, µM (titrated, usually from 96.7 µM), for the others: top-dose activity change, negative = cytotoxicity, actives largely listed as inhibitors; 94,000 compounds, 4.3% hits; AID 1345082, 2018; further: nearly all actives have a fitted effect of over 55% in size
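First NIH 3T3 cells are plated at 400 cells/well; next compound is pinned in; then plates incubate 48 or 72 hr at 37 °C; finally CellTiter-Glo is added and luminescence read after 10 min.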
HEK cytotox – Cytotoxic Profiling in HEK 293 Cell Line of Diverse Libraries Using Quantitative High-Throughput Screening. HEK 293 viability, ATP luminescence (CellTiter-Glo), 48-72 h. Potency, µM (doses to about 115 µM), inactives show top-dose activity change, negative = cytotoxicity, hits mostly inhibitors. 94,000 compounds, 6.6% hits. AID 1345083, 2018; further: nearly all actives have a fitted effect of over 60% in size
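HEK 293 cells at 250 cells/well were exposed to compounds by pintool transfer for 48 or 72 hr at 37 degree Celsius, 5% CO2. Viability was read as ATP-coupled luminescence with CellTiter-Glo after 10 min at room temperature.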
Starred values were filed as active, the others as inactive; i = inactive; ? = inconclusive; / = no result shown; [ ] = remark or other dose. An excerpt weighted towards active compounds, which were near 11% of everything screened. Unless noted, the call rests on the fitted dose curve; in most records, active means well fitted curve in the direction sought with a large enough effect; inconclusive means small, poorly fitted or top-dose-only effect, or another doubt; inactive means no such curve, though single readings can be large; an effect the other way counts as inactive or inconclusive. On the % scale 0 is the no-effect control and ±100 the full control effect; potency means the concentration at half of the fitted maximal effect.

SMILES	FLuc inh	hNpr1 antagonist	3T3 cytotox	HEK cytotox
COc1ccc(CC(=O)N2CCCN(c3cc(-c4ccc(Cl)cc4)[nH]n3)CC2)cc1	i	?	?	39.8µM*
Cc1nn(-c2ccccc2)c2c1C(C)N(C1CCN(C(=O)c3cccc(Cl)c3)C1)C2=O (stereo not drawn)	/	/	31.6µM*	22.4µM*
COc1cccc(C(=O)NC2CCCN(c3ccc4nnc(-c5ccccc5)n4n3)C2)c1 (stereo not drawn)	/	/	2.8%	i
CN(C)C(=O)Cc1c[nH]c2ncc(-c3cnn(C)c3)cc12	i	7.2%[70.6 µM]	?	-22.9%[230 µM]
CC(=O)NC1(C)CN(Cc2ccc(-c3cccc(F)c3)s2)C1	?	-2.3%[70.6 µM]	?	?
c1cncc(CNC[C@H]2Cn3c(-c4ccc5c(c4)OCCO5)cnc3CO2)c1	i	-1.0%[70.6 µM]	?	-24.0%[172 µM]
Cc1noc(C)c1-c1cc2c(cc(C)n2C)c(N2CCN(Cc3ccccc3)CC2)n1	i	-0.5%[70.6 µM]	44.7µM*	?
COc1ccc2cc1Nc1ccc(cc1)C[C@H](NC(=O)Cc1cccc(Cl)c1)C(=O)N(C)[C@H](C(=O)NCCC(C)C)C2	i	-0.6%	25.1µM*	?
CCC(C)NC(=O)C1CCCN(Cc2cccc(-c3ccsc3)c2)C1 (stereo not drawn)	/	/	?	44.7µM*
COc1cccc(CN2CCc3nc(C(=O)NCC4CC4)oc3CC2)c1	i	-29.9%[70.6 µM]	?	?
O=c1[nH]nc2n1CCNCC2	i	-1.4%	-4.4%	-26.3%
COc1ccccc1-c1ccc(CN2CCCCC2C(=O)NCc2ccc(F)cc2F)cc1 (stereo not drawn)	/	/	?	20µM*
COc1ccc(Nc2ccnc(N3CCC(NC(=O)c4ccccc4F)CC3)n2)cc1	/	/	?	50.1µM*
CN1CCCC2(Cc3ccccc3CN(C(=O)C3CCCC3)C2)C1 (stereo not drawn)	/	/	-1.7%	-8.9%
c1ccc(Oc2cc3c(cn2)NCCN(Cc2cnc[nH]2)C3)cc1	i	-27.3%[70.6 µM]	-25.0%[138 µM]	?
COc1ccc(C(=O)NCCNC(=O)c2ccc(-c3cncnc3)cc2)cc1	/	/	-13.5%	-13.1%
COc1ccc(-n2c(=O)c3c(n2Cc2ccccc2)CN(Cc2c[nH]c4ccccc24)CC3)cc1	i	-17.5%	?	?
O=C(Nc1cccc(Cl)c1)N[C@H]1C[C@H]2C(=O)NC[C@@H](CCC(=O)N3CCc4ccccc43)N2C1	i	5.2%	-26.2%	-6.0%
O=C(Cc1ccc(Cl)cc1)N1CCCN(c2cc(-c3ccccc3)[nH]n2)CC1	i	-13.6%	?	?
C[C@]1(CO)C2CC[C@@H](O)[C@@H](CC(=O)NCc3ccccc3)[C@]2(C)CC[C@H]1OC(=O)NC1CCCCC1 (stereo partly drawn)	i	0.1%	?	?
CN1C(=O)[C@@H]2C[C@@H](CN2Cc2ccc3ccccc3n2)Oc2ccccc21	i	-13.3%[70.6 µM]	79.4µM*	?
COc1ccc(OC)c(NC(=O)N2C[C@@H](F)C[C@H]2C(=O)N2CCCCC2)c1	i	3.6%	11.2µM*	-11.3%
COc1ccc(C(=O)N2CCOCC3(CN(Cc4ccccc4)C3)C2)c(OC)n1	i	3.4%[70.6 µM]	31.6µM*	44.7µM*
COCc1nc(-c2ccc(OC3CN(C(=O)C(C)Oc4ccccc4)C3)cc2)no1 (stereo not drawn)	i	?	?	39.8µM*
O=C(Nc1cnc(-c2ccccc2)nc1)c1ccco1	11.2µM*	-13.1%	-3.5%	-4.8%
O=C1Cc2c(-c3ccccc3Oc3ccccc3)n[nH]c2CN1Cc1ccccn1	i	-4.7%[70.6 µM]	?	?
COc1cncc(Nc2cnc3ccc(-c4ccc(OC)c(OC)c4)nn23)c1	i	-12.4%[70.6 µM]	20µM*	63.1µM*
Cn1cc(-c2ccncc2)cc1C(=O)N1CCN(c2ccccc2Cl)CC1	i	-5.9%	-14.4%	-19.8%
COc1ccc(Cl)cc1-c1ccc2c(c1)C(=O)N1CCN(C(=O)C3CC3)C[C@@H]1C(=O)N2	i	0.1%[70.6 µM]	?	?

Compound activity (PubChem BioAssay)
